Experimental data from PubChem BioAssay AID1259416 (Broad Institute, 2018).
Several values for one entry are separate records, joined by “and”; a condition that tells them apart may be missing. Identical values can stand only once. Out of some 69,000 compounds screened, about 2,600 (3.8%) were called active. This is one part of a sample in which actives are shown more often than they occur. No stated cut-off is given here; in the data, active means activity change below about -70% (passing the limit was not always enough); inconclusive means no clear call, values can overlap the other calls. The source holds several records for some structures; these can differ, active in one and inactive in another.

Test: inhibitors of Toxoplasma growth in IFN-γ-primed hosts – cell-based, primary screen (AID 1259416);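 further: host cells are HeLa cells infected with Toxoplasma gondii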
Conditions: Toxoplasma gondii growth in IFN-gamma-treated host cells; stronger effect = lower value; concentration not given here
In the case of Cc1cc(S(=O)(=O)NCc2ccc3c(c2)OCO3)ccc1-n1cnnn1, the activity change, negative = inhibition was -7.98% (inactive). For O=C(O)C1CSC(C2CC=CCC2)N1 (centres undefined), the activity change, negative = inhibition was 3.83% (inactive). For Cc1ccc(C)c(-c2coc(-c3ccc(NC(=O)Cc4cccs4)cc3)n2)c1, the activity change, negative = inhibition was 7.55% (inactive). In the case of COCCNC(=O)C[C@@H]1CC[C@H]2[C@H](COc3ccc(NS(=O)(=O)c4ccc(Cl)cc4)cc3C(=O)N2C)O1, the activity change, negative = inhibition was -37.6% (inactive). With Cc1ccc(-c2nc(Cn3nnc(C(=O)NCc4ccccn4)c3C)c(C)o2)cc1 the activity change, negative = inhibition was -57.8% (inactive). In the case of Cc1cccnc1N1C[C@H]2CN(c3cnn(C)c3)C(=O)[C@@H]2C1, the activity change, negative = inhibition was -73.4% (active). In the case of Cc1ccsc1CN(CCCN1CCOCC1)CC1=Cc2ccccc2OC1, the activity change, negative = inhibition was 97.9% (inactive). With C[C@H]1O[C@@H](O[C@H]2[C@@H](O)C[C@H](O[C@H]3[C@@H](O)C[C@H](O[C@H]4CC[C@]5(C)C6C[C@@H](O)[C@]7(C)[C@@H](C8=CC(=O)OC8)CC[C@]7(O)C6CC[C@@H]5C4)O[C@@H]3C)O[C@@H]2C)C[C@H](O)[C@@H]1O (some centres undefined) the activity change, negative = inhibition was -64.8% (inactive) and -73.6% (active). For Cc1ccc2cc(CN(c3ccc(C)c(C)c3)S(C)(=O)=O)c(=O)[nH]c2c1, the activity change, negative = inhibition was -50.6% (inactive). In the case of CNc1ccc(Cl)cc1C(=O)NCCN(C)S(C)(=O)=O, the activity change, negative = inhibition was -31% (inactive). In the case of COc1ccc2c(c1)NC1(CCN(S(=O)(=O)c3ccc(F)c(Cl)c3)CC1)c1cccn1-2, the activity change, negative = inhibition was 11.3% (inactive). With Cc1cc(N2CCC(C(=O)Nc3nnc(-c4cccnc4)s3)CC2)n2ncnc2n1 the activity change, negative = inhibition was -5.63% (inactive). In the case of COCCCNC(=O)c1nc(Nc2ccc(F)cc2)c2ccccc2n1, the activity change, negative = inhibition was -29% (inactive). For Cn1c(CNC(=O)CC2CCCC2)nnc1SCc1ccccn1, the activity change, negative = inhibition was 2.95% (inactive). For Clc1cccc(CN2CC3CCCC(C2)C3N2CCOCC2)c1Cl (centres undefined), the activity change, negative = inhibition was 9.4% (inactive). For COc1ccc(OCC(=O)N2CCC3(CC2)Nc2ccc(Cl)cc2-n2cccc23)cc1, the activity change, negative = inhibition was 25.9% (inactive). With C[C@H](CO)N1C[C@H](C)[C@H](CN(C)Cc2ccncc2)Oc2ccc(NS(=O)(=O)c3ccc(F)cc3)cc2CC1=O the activity change, negative = inhibition was 33.3% (inactive). For C[C@@H]1CCCCO[C@@H](CN(C)Cc2ccncc2)[C@H](C)CN([C@H](C)CO)C(=O)c2cc(NC(=O)Cc3ccccc3)ccc2O1, the activity change, negative = inhibition was 318% (inactive). For O=C(NCc1ccccc1F)c1c(O)c2cccnc2n(-c2cccc(F)c2)c1=O, the activity change, negative = inhibition was -102% (active). For O=S(=O)(NCCC1=CCCCC1)c1ccc(S(=O)(=O)NC2CCCCC2)cc1, the activity change, negative = inhibition was -84.3% (active). In the case of CC(C)CN1CCS(=O)(=O)[C@H]2CCN(S(=O)(=O)N(C)C)CC[C@@H]21, the activity change, negative = inhibition was -5.98% (inactive). For C[C@@H]1CCCCO[C@H](CN(C)C(=O)CCCN(C)C)[C@H](C)CN([C@@H](C)CO)C(=O)c2cc(NS(=O)(=O)c3ccc(Cl)cc3)ccc2O1, the activity change, negative = inhibition was -84.8% (active). For N#Cc1ccc(-c2ccc([C@@H]3[C@H]4CNC[C@@H]3N4Cc3ccc4c(c3)OCO4)cc2)cc1, the activity change, negative = inhibition was -70.6% (active). In the case of Cc1cc(C(F)F)nn1CC(=O)NCCn1ncc(-c2ccncc2)c1-c1cccs1, the activity change, negative = inhibition was -65.9% (inactive). With CC(C)NS(=O)(=O)c1ccc(OCC(=O)N2CCCCCC2)cc1 the activity change, negative = inhibition was 1.18% (inactive). With Cc1cccc(Nc2nc(C(=O)Nc3cccc4c3CCCC4)nc3ccccc23)c1 the activity change, negative = inhibition was -67.4% (inactive). For CC(NC(=O)CCc1c[nH]c2ccccc12)c1cn2ncsc2n1 (centres undefined), the activity change, negative = inhibition was 23.4% (inactive). For Cc1ncc(C(=O)NCCCn2ccc3ccccc32)c(C)n1, the activity change, negative = inhibition was 2.92% (inactive). In the case of Cc1ccccc1C(=O)NCCc1csc(-c2ccc(F)cc2)n1, the activity change, negative = inhibition was -18% (inactive). In the case of Cc1cnn(Cc2nc(-c3ccc(NC(=O)c4ccsc4)cc3)oc2C)c1, the activity change, negative = inhibition was -40.9% (inactive). For COc1ccc(Br)cc1-c1nc(Cn2nnc(C(=O)Nc3cc(F)ccc3C)c2C)c(C)o1, the activity change, negative = inhibition was 423% (inactive). With O=C(c1cn(-c2ccccc2)nn1)N(Cc1ccsc1)CC1CCCO1 (centres undefined) the activity change, negative = inhibition was 1.85% (inactive). With Cc1ccc(CC(=O)c2cccnc2)cc1 the activity change, negative = inhibition was 14% (inactive). In the case of CN(C)c1ncnc2c1CCN(C(=O)c1ccnnc1)CC2, the activity change, negative = inhibition was -0.9% (inactive). With Cc1ccc(C(=O)NC(=S)Nc2cccc(NC(=O)c3ccccc3)c2)cc1C the activity change, negative = inhibition was -63.6% (inactive). In the case of CCC(=O)Nc1ccc(-c2nc(Cn3cccn3)c(C)o2)cc1, the activity change, negative = inhibition was 61.8% (inactive). In the case of Cc1cccc(Cc2c(C)[nH]n(-c3nc4ccccc4[nH]3)c2=O)c1, the activity change, negative = inhibition was -124% (active). With O=S(=O)(c1ccc(Cl)c(Cl)c1)N1CCC2(CC1)Nc1ccccc1-n1cccc12 the activity change, negative = inhibition was 43% (inactive). For CS(=O)(=O)N1CCCC1c1cccc(Nc2nccs2)n1 (centres undefined), the activity change, negative = inhibition was -21.8% (inactive). With COc1cc2c(cc1CNC(=O)c1cc3n(n1)CCCN(C)C3)CCC2 the activity change, negative = inhibition was 5.16% (inactive). For O=C(CC1COCCN1)NCCC(c1ccccc1)c1ccccc1 (centres undefined), the activity change, negative = inhibition was -9.21% (inactive). For CC(=O)Nc1ccccc1OC(=O)N1CCOCC1, the activity change, negative = inhibition was 0.117% (inactive). For C[C@H]1CN([C@@H](C)CO)C(=O)c2ccccc2-c2ccccc2CO[C@H]1CN(C)C(=O)Nc1ccc(-c2ccccc2)cc1, the activity change, negative = inhibition was -62.1% (inactive). In the case of Cc1cccc(C)c1NC(=O)c1nnn(Cc2nc(-c3ccccc3)oc2C)c1C, the activity change, negative = inhibition was -62.3% (inactive). For C[C@@H]1CN([C@@H](C)CO)C(=O)c2cc(NS(C)(=O)=O)ccc2O[C@@H]1CN(C)C, the activity change, negative = inhibition was -0.62% (inactive). For CN1CC[C@H](c2c(O)cc(O)c3c(=O)cc(-c4ccccc4Cl)oc23)[C@H](O)C1, the activity change, negative = inhibition was -76.7% (active). With CN(C)S(=O)(=O)c1ccc2c(c1)cc(C(=O)NCc1cccc(F)c1)n2Cc1ccncc1 the activity change, negative = inhibition was 104% (inactive). With Cc1ccc2[nH]c3c(c2c1)CCNC31C(=O)N(C)c2ccc(Br)cc21 (centres undefined) the activity change, negative = inhibition was 1.48% (inactive). With COc1ccccc1C(=O)Nc1ccc(N2CCN(C)CC2)cc1 the activity change, negative = inhibition was -6.5% (inactive). With O=C(C1CCCCC1)N1CCC2(CC1)Nc1ccc(Cl)cc1-n1cccc12 the activity change, negative = inhibition was -85.4% (active). With CNc1cc(-c2cc(C(C)C)nc(C(F)(F)F)n2)c2cc[nH]c2n1 the activity change, negative = inhibition was -83.6% (active). In the case of CCc1ccc(-n2cc3c(=O)n(C)c(=O)n(C)c3c2)cc1, the activity change, negative = inhibition was -61.6% (inactive). In the case of CC1(C)[C@@H](O[C@H]2O[C@H](C(=O)O)[C@@H](O)[C@H](O)[C@@H]2O[C@@H]2O[C@H](C(=O)O)[C@@H](O)[C@H](O)[C@H]2O)CC[C@@]2(C)[C@H]3C(=O)C=C4[C@@H]5C[C@@](C)(C(=O)O)CC[C@]5(C)CC[C@@]4(C)[C@]3(C)CC[C@@H]12, the activity change, negative = inhibition was 15.6% (inactive). In the case of O=C(Cn1ncc2c(N3CCN(c4ccccn4)CC3)ncnc21)NCc1ccc(F)c(Cl)c1, the activity change, negative = inhibition was -16.9% (inactive). In the case of CCSc1nc(CC(=O)NCc2nnc3n2CCC3)cs1, the activity change, negative = inhibition was -48.7% (inactive). In the case of Cc1ccc2c(c1C)-n1cccc1C1(CCN(S(=O)(=O)c3ccc(C4CCCCC4)cc3)CC1)N2, the activity change, negative = inhibition was 30.2% (inactive). With C[C@@H]1CN([C@@H](C)CO)C(=O)c2cc(NS(=O)(=O)c3ccccc3)ccc2O[C@@H](C)CCCCO[C@H]1CN(C)C(=O)C1CCCCC1 the activity change, negative = inhibition was -14.8% (inactive). For CC(=O)N1CC2(CCN(C(=O)C3CCNCC3)CC2)CC1C(=O)O (centres undefined), the activity change, negative = inhibition was -40.5% (inactive). In the case of C=Cc1cccc(CN2CCC3(CCCN(C(=O)CCOC)C3)C2)c1 (centres undefined), the activity change, negative = inhibition was -2.67% (inactive). With Cc1cc(-c2ccccc2CN2CCOCC2)ccc1NC(=O)c1cccnc1 the activity change, negative = inhibition was -6.76% (inactive). With Cn1nc(C2CCN(c3cnccn3)CC2)n(-c2ccccc2)c1=O the activity change, negative = inhibition was 2.02% (inactive). For C/C=C/c1ccccc1[C@@H]1[C@@H](C#N)N(c2nc(CC)cs2)[C@@H]1CO, the activity change, negative = inhibition was 1.59% (inactive). With O=C1CCCCC(=O)c2ccccc2N1 the activity change, negative = inhibition was -17.8% (inactive). In the case of C=CCOCC12CCCOC1CCN(S(=O)(=O)c1cccnc1)C2 (centres undefined), the activity change, negative = inhibition was 40.1% (inactive). In the case of CCCC(=O)Nc1ccc2c(c1)OC[C@@H](C)N(CC1CCOCC1)C[C@H](C)[C@H](OC)CN(C)C2=O, the activity change, negative = inhibition was -83.2% (active). In the case of Cc1cc(C)c(/C=C2\C(=O)Nc3ccccc32)[nH]1, the activity change, negative = inhibition was 22% (inactive) and -75.5% (active). For Cc1cc(C)c(C#N)c(Sc2ccc(Cl)cc2)n1, the activity change, negative = inhibition was -73.5% (active). With O=C(CNC(=O)c1ccccc1F)c1ccc(Br)cc1 the activity change, negative = inhibition was 264% (inactive). In the case of CN1C2CCN(Cc3nccs3)CC2C[C@H]1Cn1cncn1 (some centres undefined), the activity change, negative = inhibition was 4.21% (inactive). With O=S(=O)(c1ccccc1)N1[C@H](CO)[C@@H]2c3ccccc3NC[C@@H]21 the activity change, negative = inhibition was -13.4% (inactive). In the case of Cc1cc(-c2cccc(O)c2)nc(-c2ccccc2O)n1, the activity change, negative = inhibition was -20% (inactive). For C[C@@H]1CCCCO[C@H](CN(C)C(=O)Nc2ccccc2)[C@H](C)CN([C@H](C)CO)C(=O)c2cc(NC(=O)Nc3ccccc3)ccc2O1, the activity change, negative = inhibition was 72.5% (inactive). For CCS(=O)(=O)N1CC2(CN(C(=O)c3ccc(F)cc3)[C@@H](CO)c3c2c2ccc(OC)cc2n3C)C1, the activity change, negative = inhibition was 62.5% (inactive). In the case of Cc1noc(C)c1S(=O)(=O)Nc1cccc2c1O[C@H](CN(C)Cc1ccc(C(F)(F)F)cc1)[C@H](C)CN([C@@H](C)CO)C2=O, the activity change, negative = inhibition was 25.4% (inactive). With Cc1noc2nc(C3CCCN(C(=O)CCc4ccccc4)C3)cc(C(F)F)c12 (centres undefined) the activity change, negative = inhibition was -93.3% (active). In the case of CCCc1ccc(N2C(=O)C3CCC(C)CC3C2=O)cc1 (centres undefined), the activity change, negative = inhibition was 7.51% (inactive). For C[C@H](CO)N1C[C@H](C)[C@@H](CN(C)S(=O)(=O)c2ccc([N+](=O)[O-])cc2)OCc2ccccc2-c2c(n(C)c3ccccc23)C1=O, the activity change, negative = inhibition was -73.3% (active). In the case of CN(Cc1cccnc1)C1COC2(CCN(Cc3cccs3)CC2)C1 (centres undefined), the activity change, negative = inhibition was 1.79% (inactive). For C[C@H](CO)N1C[C@H](C)[C@@H](CN(C)Cc2ccncc2)OCCCC[C@H](C)Oc2ccc(NS(=O)(=O)c3ccc(Cl)cc3)cc2C1=O, the activity change, negative = inhibition was -94.1% (active). For Cc1ccc(C(=O)Nc2ccc(Oc3ccc(C(C)(C)C)cc3)nc2)cc1, the activity change, negative = inhibition was -31.5% (inactive). For COc1ccc(NC(=O)c2cc3c(s2)CCN3C(=O)C2CC2)cc1, the activity change, negative = inhibition was 23.2% (inactive). In the case of Cc1ccc(S(=O)(=O)Nc2cccc3c2O[C@H](CN(C)C(=O)Nc2ccc(C(F)(F)F)cc2)[C@@H](C)CN([C@@H](C)CO)C3=O)cc1, the activity change, negative = inhibition was 16.3% (inactive). With Cc1c(C(=O)N2CCCCC2)oc2ccc3c(c12)C(=O)CC1(CCCCCC1)O3 the activity change, negative = inhibition was -112% (active). With CC(=O)c1c(C)nn(CCC(=O)N2CCC(c3ccccc3C(=O)O)C2)c1C (centres undefined) the activity change, negative = inhibition was 2.53% (inactive). With COc1ccc(-c2cccc(-c3nnc(C)s3)c2)c(OC)c1 the activity change, negative = inhibition was -81.9% (active). With Cc1ccc(C2c3[nH]c4ccccc4c3CCN2C(=O)c2cccc(C)c2)cc1 (centres undefined) the activity change, negative = inhibition was 226% (inactive). In the case of Cc1cccnc1CN(C)C(=O)c1cc(CN2CCC(Cc3ccccc3)CC2)on1, the activity change, negative = inhibition was 9.1% (inactive). For COCC1c2nnn(CC3CC3)c2CCN1C(=O)N(C)C (centres undefined), the activity change, negative = inhibition was -2.44% (inactive). In the case of Cc1nc(SCC(=O)Nc2cccc(C(F)(F)F)c2)oc1C, the activity change, negative = inhibition was 21% (inactive).
